Assay results reported in PubChem BioAssay.

Biological target: Torsin-1A (Homo sapiens) (UniProt O14656)
Experiment: torsin A binders from cell lysate, primary screen, small-molecule microarray, wild-type, 635/667 nm (AID 1149)
Details: COS7 hTOR1A-WT lysate, 635 nm fluorescence, higher = more signal

Chain of Torsin-1A (Homo sapiens) (O14656 whole entry, looked up): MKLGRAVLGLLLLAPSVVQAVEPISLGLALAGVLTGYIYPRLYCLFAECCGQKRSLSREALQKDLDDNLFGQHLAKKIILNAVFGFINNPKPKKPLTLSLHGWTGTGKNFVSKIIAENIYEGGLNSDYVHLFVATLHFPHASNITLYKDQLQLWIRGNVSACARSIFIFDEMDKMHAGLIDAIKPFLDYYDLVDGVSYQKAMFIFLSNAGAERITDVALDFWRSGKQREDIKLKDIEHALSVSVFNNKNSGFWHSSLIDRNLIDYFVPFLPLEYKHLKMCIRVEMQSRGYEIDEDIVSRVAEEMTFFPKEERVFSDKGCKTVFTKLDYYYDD

Point of comparison: `C=CCNC(=O)[C@@H]1[C@H]2C(=O)O[C@H](c3ccccc3)[C@H](c3ccccc3)N2[C@H](c2ccc(O)cc2)[C@@]12C(=O)Nc1ccc(C#CC3(O)CCCCCC3)cc12`, composite z-score 0.16. Against it:
- CCCCN1CC=CC23O[C@@H]4C=CCOC(=O)[C@@H]4[C@H]2C(=O)N(CCO)[C@@H]3C1=O (some centres undefined) — lower, 0.0805
- C=CC[C@@]12N=C(c3ccc(OCCCO)cc3)O[C@@H]1c1ccccc1N(Cc1ccccc1)C2=O — higher, 1.19
- COCCOC(=O)N1C(=O)[C@@]2(c3cc(C#CCC(C(=O)OC)C(=O)OC)ccc31)[C@H](C(N)=O)[C@H]1C(=O)O[C@H](c3ccccc3)[C@H](c3ccccc3)N1[C@@H]2c1ccc(OCCO)cc1 — higher, 0.704
- CCOC(=O)C1=C(C(=O)OCC)N(S(=O)(=O)CC[Si](C)(C)C)[C@H](c2ccccc2)CC1 — higher, 0.454
- COC(=O)C1=CC(CCCO)=CC(c2ccc(CN3CCCC3)cc2)N(Cc2sc3ccccc3c2Cl)C=C1C(=O)OC (centres undefined) — higher, 0.591
- NC(=O)NCC#Cc1ccc2c(c1)[C@]1(C(=O)N2)[C@H](C(=O)Nc2nc3ccccc3s2)[C@H]2C(=O)O[C@H](c3ccccc3)[C@H](c3ccccc3)N2[C@@H]1c1ccc(OCCO)cc1 — lower, -0.657
- COCCOC(=O)N1C(=O)[C@@]2(c3cc(C#CC4(O)CCCCCC4)ccc31)[C@H](c1ccccc1OCCO)N1[C@H](c3ccccc3)[C@H](c3ccccc3)OC(=O)[C@H]1[C@@H]2C(=O)N1CCCCCCC1 — higher, 0.812
- COCCOC(=O)N1C(=O)[C@@]2(c3cc(C#CCCO)ccc31)[C@H](C(=O)N1CCc3cc(OC)c(OC)cc3C1)[C@H]1C(=O)O[C@H](c3ccccc3)[C@H](c3ccccc3)N1[C@@H]2c1ccccc1OCCO — higher, 0.258
